Whole data set: some 33,000 sequences, median “E-score (-0.5 to 0.5)” near -0.0059, cut for the highest 2% near 0.26. This excerpt belongs to a sample that is enriched for the highest values.
Each sequence was assayed against T1, Cin5 (UniProt P40917) (assay: PBM E-score (8-mer binding enrichment) (E-score (-0.5 to 0.5)); higher = stronger / more preferred TF binding). Conditions: protein concentration: 100 nM; construct: GST-full length.
T1 sequence: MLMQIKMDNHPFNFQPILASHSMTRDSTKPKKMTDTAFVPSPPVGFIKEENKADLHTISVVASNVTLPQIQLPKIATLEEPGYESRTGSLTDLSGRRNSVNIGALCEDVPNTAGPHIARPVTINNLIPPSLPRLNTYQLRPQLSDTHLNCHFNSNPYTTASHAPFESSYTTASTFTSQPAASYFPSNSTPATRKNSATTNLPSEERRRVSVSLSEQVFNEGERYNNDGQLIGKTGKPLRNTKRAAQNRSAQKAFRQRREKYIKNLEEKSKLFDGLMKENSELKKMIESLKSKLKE
Method: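 Universal 'all 10-mer' protein binding microarrays (Agilent AMADID 015681) probed with GST-tagged S. cerevisiae TFs (full-length or DBD) made by in vitro transcription/translation (PURExpress), about 100-200 nM. Bound TF was detected with fluorescent anti-GST. Each ungapped 8-mer (which stands for itself and its reverse complement) is scored by the PBM enrichment score (E-score), a modified Wilcoxon-Mann-Whitney statistic from -0.5 to +0.5, computed with the Universal PBM Analysis Suite. Scale: above 0.35 generally sequence-specific binding.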

| Sequence | PBM E-score |
| --- | --- |
| GTTGTTAA | 0.284 |
| CATCTGCC | -0.0681 |
| GGGCTAGA | -0.149 |
| GATTATGC | 0.172 |
| GACATAGC | 0.0934 |
| CTACACAG | -0.0209 |
| TATTCGAA | 0.0697 |
| ACATAAAA | 0.22 |
| CATTAGTA | 0.188 |
| CATATTGA | 0.0883 |
| ATTTCCCA | 0.165 |
| GTTCAAAA | -0.105 |
| TATTACGA | 0.257 |
| CATCCCAA | 0.0478 |
| CCTACCAC | -0.224 |
| GCTTATCA | 0.285 |
| ACTATAAT | 0.27 |
| CATAATTA | 0.308 |
| AAAAGAAT | 0.257 |
| AACGCGAT | 0.0765 |
| ACTAAGCG | 0.149 |
| GCTTACTA | 0.388 |
| ATTAATTA | 0.259 |

| Sequence | PBM E-score |
| --- | --- |
| GATCATAA | 0.241 |
| AGGAATCA | 0.172 |
| CTCTATTA | 0.0158 |
| ACTTTTAC | 0.273 |
| GAACTAGA | -0.00859 |
| AGGAACAA | -0.0886 |
| CACGAGAC | -0.11 |
| ACAATCGT | -0.0859 |
| ATTAGTCA | 0.341 |
| ACTAATAA | 0.221 |
| ACTCTTGC | -0.108 |
| CTACAATA | 0.137 |
| GACCGGAA | -0.0318 |
| CCTTCGTC | -0.106 |
| CAAGGAGG | 0.00169 |
| ATATCCCC | 0.0837 |
| GTTAACTA | 0.205 |
| CCTATCCG | -0.0857 |
| ATATTCCG | 0.179 |
| AGTTGAAT | 0.259 |
| ATGACATA | 0.296 |
| CGACATCA | 0.137 |
| GGACTAAC | -0.232 |

| Sequence | PBM E-score |
| --- | --- |
| CATTTTAA | 0.0885 |
| TAAGAACA | 0.29 |
| GCTCCCGA | -0.217 |
| AATATTAG | 0.215 |
| CCTAGGGC | -0.254 |
| GTAAGCAA | 0.419 |
| AGTATTAT | 0.0851 |
| GCTGGCCC | -0.269 |
| CATGCTTA | 0.259 |
| CCCATCAG | -0.165 |
| CTAGTGTC | -0.0545 |
| CCACCTCC | -0.266 |
| CCAATAGA | -0.01 |
| GCCTTTAC | -0.0984 |
| ATCGACAT | 0.0947 |
| CACTGTAC | -0.0867 |
| AGAGGACC | -0.22 |
| ATCAGCAA | 0.0322 |
| GATATCGA | 0.0864 |
| ACCAATAT | 0.323 |
| CTGCCAAA | -0.065 |
| TAATGGTA | -0.00375 |
| AGGATATA | 0.152 |

| Sequence | PBM E-score |
| --- | --- |
| ATAAGACA | 0.105 |
| CGGGTGTC | -0.00474 |
| CAATTCCC | 0.112 |
| CGAATGAA | 0.0154 |
| AGCTTCAG | -0.115 |
| ACGAGTCA | -0.257 |
| ATGATTCG | 0.053 |
| ATCACATG | 0.00787 |
| AAGAGAAT | 0.261 |
| CACGCGAC | -0.0294 |
| ATAATCAA | 0.227 |
| ATCACTGC | 0.0947 |
| ATGGAACA | -0.0505 |
| ATGACATC | 0.248 |
| ACAAGCAA | 0.122 |
| ATTAACAC | 0.271 |
| CAGGCAAA | -0.00195 |
| ATATTATC | 0.233 |
| CCATTACG | 0.0601 |
| GTATATAA | 0.222 |
| CCCCGACG | -0.00202 |
| AATGGGGA | 0.0144 |
| CCATCATA | 0.05 |

| Sequence | PBM E-score |
| --- | --- |
| GATATGAA | 0.0853 |
| TACTGAAA | 0.267 |
| AACGTCGG | -0.0613 |
| ATATTAGA | 0.159 |
| ATCCGCGG | 0.271 |
| AATTATCT | 0.331 |
| GACTACCC | -0.127 |
| ACATGGTG | 0.0908 |
| AAAGATGA | 0.00284 |
| GGAACCAC | -0.0344 |
| CGTGCCGA | -0.115 |
| GAATATAC | 0.195 |
| AGATATGG | 0.26 |
| AAACGCTG | -0.139 |
| GTAATTAA | 0.13 |
| ACTGCAAC | -0.0484 |
| AATCGCTA | -0.0414 |
| GTGAGGAA | -0.138 |
| ACTCGTGG | -0.041 |
| ATCCGGCA | 0.0463 |

— the supplement of paper PMC3334620
